Assay outcomes deposited in PubChem by Small Molecule Screening Facility, UW Madison.
The full list was thinned out, with hits kept by preference.
RMI FANCM FP: disruptors of RMI1/RMI2 association with MM2 peptide – biochemical, fluorescence polarization, human, primary screen. RMI core complex (RMI1/RMI2) binding to FANCM MM2 peptide, human. RMI core complex with F-MM2 peptide; stronger effect = lower value. FP signal (polarization) at 33 µM. hit rate 0.58% among 70,000; in the data active = FP signal below about 40
Numbers without * were called inactive; ! = not confirmed by another sample.

SMILES	RMI FANCM FP
Cc1onc(-c2ccccc2)c1C(=O)NCCNC(=O)c1c(-c2ccccc2)noc1C	-22*
O=C(Cc1csc(SCc2ccc(Br)cc2)n1)NC1CCCC1	66
O=C1C=CC(=NS(=O)(=O)c2ccc3ccccc3c2)C=C1	37
COc1cn(CC(=O)Nc2cccc(C)c2)c(CN2CCN(C(C)=O)CC2)cc1=O	56
Cc1nc(-c2ccccc2)sc1C(=O)Nc1c(C)nc2scc(C)n2c1=O	58
O=C(CCCc1ccccc1)Nc1c(C(=O)Nc2ccccc2F)oc2ccccc12	76
CCc1c(C)c(C#N)c2nc3ccccc3n2c1N	66
CCOC(=O)N1CCc2c(sc(NC(=O)CS(=O)(=O)c3ccc(C)cc3)c2C(N)=O)C1	63
O=c1[nH]c(CSc2nc3ccccc3o2)nc2ccccc12	55
Cc1ccc(-n2ncc3c(=O)[nH]cnc32)cc1C	75
NC(=O)C1Cc2ccccc2N1C(=O)CCCN1C(=O)c2ccccc2C1=O (stereo unspecified)	51
CN(C)CCCN(C(=O)CSc1ccccc1)c1nc2ccc(Br)cc2s1	88
CC(C)CCSc1nc2cc3c(cc2c(=O)n1Cc1ccco1)OCO3	59
Cc1nc(-n2nc(-c3ccco3)cc2NC(=O)Cc2ccc(F)cc2)[nH]c(=O)c1C	61
O=[N+]([O-])c1ccccc1O[C@@H]1O[C@H](CO)[C@H](O)[C@H](O)[C@H]1O	60
CC(=O)O[C@H]1C[C@@H]2CC[C@@H]3[C@H](CC[C@@]4(C)[C@H]3C[C@H]([N+]3(C)CCCCC3)[C@@H]4OC(C)=O)[C@@]2(C)C[C@@H]1N1CCCCC1	74
CCc1c(C)nc(SCC(=O)Nc2cc(C)on2)[nH]c1=O	55
CC(C)(C)c1ccc(C(=O)N2CCN(c3ccc4nnc(-c5ccco5)n4n3)CC2)cc1	65
CC(/C=C1\SC(=S)N(CC(=O)Nc2ccc(C(=O)O)c(O)c2)C1=O)=C\c1ccccc1	19*
COc1cc(C(=O)Nc2nnc(-c3ccc4c(c3)OCO4)o2)cc(OC)c1OC	33*
CCCS(=O)(=O)N1CCCC(c2nnc(Cc3ccc(F)cc3)o2)C1 (stereo unspecified)	61
CSc1ccc(Oc2ccc(N)cn2)cc1	56
O=c1c(-c2ccccc2)coc2cc(O)cc(O)c12	33*
S=c1[nH]nc2ccccn12	56
O=C1CC(c2ccc(O)cc2)Oc2cc(O)cc(O)c21 (stereo unspecified)	63
SMILES	RMI FANCM FP
N#CC(=C(O)c1ccccc1Br)c1nc2ccccc2[nH]1	14*
Cc1ccc(NS(=O)(=O)c2ccc(Cl)s2)cc1N1CCCC1=O	54
NC(=O)c1ccc[n+](CC(=O)c2ccc3c(c2)Cc2ccccc2-3)c1	71
COc1ccc(S(=O)(=O)Nc2ccc(CN3CCN(c4ccccn4)CC3)cc2)cc1	59
O=C(C1CCCC1)N1CCc2ccc(NS(=O)(=O)c3ccc(F)cc3F)cc21	66
O=C(Nc1nc(-c2ccccn2)cs1)c1ccccc1[N+](=O)[O-]	67
COC(=O)c1ccc2c(=O)n(Cc3ccc(OC)c(OC)c3)c(=S)[nH]c2c1	67
CC(C)(C)c1cc(C(c2ccccn2)N2CCCCC2)cc(C(C)(C)C)c1O (stereo unspecified)	58
CC(C)N1CCc2c(sc(NC(=O)c3ccnn3C)c2-c2nc3ccccc3s2)C1	-7*
COc1ccccc1-n1c(CNC(=O)c2cccc3ccccc23)nnc1SCC(=O)Nc1nccs1	71
CC1=C(CCC(=O)O)c2cc3nc(cc4[nH]c(cc5[nH]c(cc1n2)c(C)c5C(C)O)c(C)c4C(C)O)C(C)=C3CCC(=O)O (stereo unspecified)	34*
Cc1ccc(S(=O)(=O)c2nc(/C=C3\SC(=S)N(C)C3=O)oc2N2CCOCC2)cc1	59
Nc1ncnc(Cl)c1N	17*
Cc1nc(-n2nc(-c3ccco3)cc2NC(=O)c2cc3ccccc3o2)[nH]c(=O)c1C	23*
O=C(CSc1nc(SCC(=O)c2ccccc2)c2c3c(sc2n1)CCC3)c1ccccc1	79
Cc1ccc(Cl)cc1S(=O)(=O)Nc1ccc2c(c1)CN(C(=O)C(C)C)CC2	71
O=C(O)c1cc(O)c2c(c1)[C@@H]([C@@H]1c3cc(C(=O)O)cc(O)c3C(=O)c3c(O[C@H]4O[C@H](CO)[C@@H](O)[C@H](O)[C@H]4O)cccc31)c1cccc(O[C@H]3O[C@H](CO)[C@@H](O)[C@H](O)[C@H]3O)c1C2=O	34*
O=[N+]([O-])c1ccc(-n2ncc(-c3nnc(-c4ccco4)o3)c2C(F)(F)F)cc1	51
O=C(OCCN1C(=O)c2cccc3c(N4CCCCC4)ccc(c23)C1=O)c1ccc(S(=O)(=O)N2CCCCC2)cc1	-54
Cc1sc(N)c(C(=O)c2cccc(C(F)(F)F)c2)c1C	58
CS(=O)(=O)c1ccc(C(=O)Nc2nnc(Cc3cccs3)o2)cc1	68
CC1CN(CC(O)COc2ccc(Br)cc2Br)CC(C)O1 (stereo unspecified)	63
COc1ccc(S(=O)(=O)c2cnc(SCC(=O)NCc3ccc(F)cc3)[nH]c2=O)cc1OC	62
COc1cccc2sc(Nc3nc(C(C)(C)C)cs3)nc12	61
CC1C(=O)N2CCCc3cc(NS(=O)(=O)c4cccs4)cc1c32 (stereo unspecified)	55
SMILES	RMI FANCM FP
COc1ccc(F)cc1S(=O)(=O)N1CCN(c2ccc(-c3ccc(F)cc3)nn2)CC1	81
O=C(Cc1cccs1)NCCN1CCN(c2ccccc2F)CC1	69
Cc1ccc(C(=O)NN2C(=O)/C(=C/c3ccc(N(C)C)cc3)SC2=S)cc1	104
C#CCn1c(=NC(=O)c2ccc(C(C)=O)cc2)sc2c(C)cc(C)cc21	73
O=S(=O)(Nc1cc(Br)c(O)c2ccccc12)c1ccc2ccccc2c1	29*
O=C(Cn1nc(C2CC2)c2cnn(-c3ccccc3)c2c1=O)N1CCCc2ccccc21	67
CC1(C)CC2C1CCC1(C)OC2(C)CCC1O (stereo unspecified)	-8*
CC(=O)Nc1ccc(N=Cc2ccccc2OC(=O)c2cccnc2)cc1	57
Cc1csc2nc(-c3cccc(NC(=O)c4cc5ccccc5oc4=O)c3)cn12	59
COC(=O)c1sc2ccccc2c1NC(=O)c1cc(Cl)sc1Cl	30*
Oc1ccccc1C=Nc1ccnn1-c1ccccc1	59
Cc1cc(Cl)c(Cl)cc1S(=O)(=O)Nc1ccccc1C(=O)O	63
C#CCn1c(=NC(=O)c2ccc(C#N)cc2)sc2cccc(F)c21	83
COc1ccc(C(=O)NNC(=O)COc2ccc(Cl)cc2)cc1OC	58
N#CCCN1CCN(C2=NC(=O)/C(=C\c3ccc(-c4cccc(C(F)(F)F)c4)o3)S2)CC1	85
Clc1cc(Cl)cc(C=NCc2ccccc2)c1	21*
COc1ccc(CCC(=O)N2CCN(Cc3nc(-c4ccco4)cs3)CC2)cc1	64
O=C(/C=C/c1ccc(Br)o1)/C=C/c1ccc(Br)o1	62
CCOc1ccccc1-n1nnnc1SCC(=O)Nc1nccs1	53
CN(C)c1ccc(C=Nc2ccccc2CC(c2c[nH]c3ccccc23)c2c[nH]c3ccccc23)cc1	61
O=C(N/N=C\c1c(F)cccc1Cl)C1CC1	59
CCn1c(SCC(=O)c2ccc(OC)cc2)nc2c([nH]c3ccccc32)c1=O	105
COC(=O)c1ccccc1OC1OC(CO)C(O)C(O)C1O (stereo unspecified)	61
Cc1cc(NS(=O)(=O)c2ccc(NC(=O)c3ccc(Br)o3)cc2)no1	66
CCOc1ccc(-c2noc(Cn3c(=O)n(CCCOC)c(=O)c4ccccc43)n2)cc1OC	104
COc1cc(/C=C\C(=O)NCc2ccc3[nH]c4c(c3c2)CCCC4)cc(OC)c1OC	54
Cc1nc2scc(-c3cccc(NC(=O)Nc4ccccc4)c3)n2c(=O)c1C	71
